SMN2 splice enh = enhancers of SMN2 splice variant expression; actives 2.8% (n = 210,000); Potency, µM (doses to about 46.1 µM), for inactives: at the highest dose activity change, positive = activation, hits mostly activators; HEK293 SMN2-luciferase splicing reporter, luminescence, 30-36 h; note: % of control where 0% means no effect; nearly all actives have a fitted effect of over 55% in size
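HEK293 cells carry an SMN2 […]–luciferase reporter in which exon 7 inclusion puts luciferase in frame. Cells were plated 10-12 h before compound addition, then incubated 30-36 h at 37C. ONE-Glo luminescence was read; sodium butyrate at 4.5 mM final served as control.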
ELG1 genotox = genotoxicity induction in ELG1-luciferase HEK293T cells; HEK293T ELG1-luciferase reporter, luminescence, 16 h; Potency, µM (series often up to 46 µM), for the others: at the top dose activity change, positive = activation, hits mostly activators; actives 1.3% (n = 330,000); AID 504466; note: % of control where 0% means no effect; nearly all actives have a fitted effect of over 60% in size
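Genotoxic stress is detected as increased luminescence from luciferase-tagged ELG1 in HEK293T cells, measured with ONE-Glo after a 16 hr treatment at 37 °C.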
FLuc counter = inhibits or activates purified firefly luciferase, miR-21 counter-screen; Potency, µM (highest dose often 57.5 µM), for inactives: at the top dose activity change, negative = inhibition, actives largely listed as inhibitors; AID 588342; P08659; actives 6.9% (n = 360,000); purified FLuc, Km substrates, luminescence inhibition;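 note: plate controls were vehicle for no effect and reference inhibitor for full effect; nearly all actives have a fitted effect of over 55% in size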
Target sequence (P08659 whole entry, looked up): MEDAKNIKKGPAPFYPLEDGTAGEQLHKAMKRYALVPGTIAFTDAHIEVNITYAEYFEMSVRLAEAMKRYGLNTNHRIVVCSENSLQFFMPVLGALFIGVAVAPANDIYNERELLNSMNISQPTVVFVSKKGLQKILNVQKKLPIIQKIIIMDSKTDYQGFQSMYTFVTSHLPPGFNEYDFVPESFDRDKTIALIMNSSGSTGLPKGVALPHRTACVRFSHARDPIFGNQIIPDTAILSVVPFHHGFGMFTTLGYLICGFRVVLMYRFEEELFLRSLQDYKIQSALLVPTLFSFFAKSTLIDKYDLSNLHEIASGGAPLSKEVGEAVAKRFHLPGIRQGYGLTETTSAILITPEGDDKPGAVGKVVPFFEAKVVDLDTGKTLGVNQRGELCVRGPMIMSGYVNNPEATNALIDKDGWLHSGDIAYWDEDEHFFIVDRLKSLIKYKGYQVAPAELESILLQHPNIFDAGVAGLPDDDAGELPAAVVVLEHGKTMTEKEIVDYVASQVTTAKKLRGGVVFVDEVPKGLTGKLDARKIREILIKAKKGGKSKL
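Biochemical qHTS of compounds, final roughly 60 µM downward over six points, against 10 nM purified firefly luciferase using Km concentrations of substrates (10 uM D-luciferin, 10 uM ATP) in Tris acetate pH 7.5 buffer; luminescence output.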
Rab9 prom act = activates the Rab9 promoter; Potency, µM (top dose mostly 9.22 µM), without a hit: at the top dose activation, negative = inhibition, most hits filed as activators; Huh7 Rab9 promoter-luciferase reporter, luminescence, 24 h; AID 485297; actives 2.8% (n = 320,000); note: % of control where 0% means no effect; nearly all actives have a fitted effect of over 60% in size
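Cell-based reporter: Huh7 stable for Rab9 promoter-driven luciferase, plated in reduced-serum medium with 10% FBS at 1500 cells/well, compound-treated 24 h at 37 °C, luminescence read after 10 min reagent.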
ELG1 repair inh = ELG1-dependent DNA repair inhibition. Potency, µM (top dose mostly 46.1 µM), inactives show at the highest dose activity change, negative = inhibition, hits mostly inhibitors. actives 2.3% (n = 330,000). HEK293T ELG1-luciferase reporter, luminescence, 16 h; DNA damage induced by 5-fluorouridine; note: % is set by controls: 0 for no effect and ±100 for the full control effect; nearly all actives have a fitted effect of over 55% in size
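In this reporter screen, reduction of luminescence relative to DMSO vehicle indicated activity. Compounds and 5-fluorouridine were added together to 2,000 cells per well, incubated for 16 hr at 37 °C, then developed with ONE-Glo.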
NPC1 prom act = NPC1 promoter activation; Huh7 NPC1 promoter luciferase reporter, 24 h; Potency, µM (highest dose often 9.22 µM), for inactives: top-dose activation, usual class: activators; actives 2.4% (n = 320,000); note: % of control where 0% means no effect; nearly all actives have a fitted effect of over 60% in size
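Luminescence from an NPC1 promoter-driven luciferase reporter in stably transfected Huh7 cells was measured after 24 h compound treatment at 37 °C, followed by 10 min ambient incubation with luciferase detection reagent.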
Starred values were filed as active, the others as inactive; ? = inconclusive; . = no result shown; [ ] = remark or other dose. Compounds with a hit are over-represented: about 9.2% of the library has one in this group of screens. Calls come from the whole dose curve; as a rule, active = well fitted curve in the direction sought with a large enough effect; inconclusive = small, poorly fitted or top-dose-only effect, or another doubt; inactive = no such curve, though single readings can be large; an effect the other way counts as inactive or inconclusive. Potency is the fitted concentration of half-maximal effect.

SMILES | SMN2 splice enh | ELG1 genotox | FLuc counter | Rab9 prom act | ELG1 repair inh | NPC1 prom act
COC(=O)c1ccc(C(=O)OC)c(-n2c(=O)c3ccccc3c3ccccc3c2=O)c1 | -5% | ? | 1% | -2% | ? | -2%
N#CCc1c(C#N)c(N)nc(N2CCN(C=O)CC2)c1C#N | -1% | 2% | 0% | -3% | -1% | 23%
Cc1ccccc1C(=O)N1CCN(c2ccc(NC(=O)c3ccco3)cc2Cl)CC1 | -94% | -33% | 2% | -9% | 2.1µM* | -3%
CN(C)c1ccc(/C=N/NC(=O)CCCO)cc1 | 13% | -12% | -13% | 16% | ? | 11%
Clc1ccc(-c2nnc(-c3cccc4ccccc34)o2)cc1Cl | -4%[9.22 µM] | 0% | -5% | ? | ? | 27%
CN(Cc1ccccc1)C1=CC(=[N+]2CCCC2)CC(C)(C)C1 | . | -11% | 3% | -41% | 0.26µM* | -35%
CCCCCCc1cc2cc(C(=O)Nc3ccc(OC)cc3)c(=O)oc2cc1O | -16%[1.84 µM] | -4% | 3% | -18% | ? | -8%
Cc1nc2cc(-c3ccsc3-n3c(C)ccc3C)[nH]n2c(=O)c1Cl | -11% | -9% | 1% | -2% | 3% | 0%
COc1ccc(N(CC(=O)Nc2ccc3c(c2)OCO3)S(=O)(=O)c2ccccc2)c(OC)c1 | -6% | -14% | -5% | -3% | 15µM* | 6%
N/C(=N\OC(=O)c1cccc(Cn2cc(C(F)(F)F)ccc2=O)c1)c1ccccc1 | . | -5% | ? | -3% | -6% | 2%
Cc1ccc(NC(=O)[C@H](C)NC(=O)C2CCN(C(=O)[C@@H](N)C(C)C)CC2)cc1 | . | 2% | -4% | 6% | 7% | -1%
O=C(/C=C/c1cc([N+](=O)[O-])ccc1OC(F)F)Nc1cccc2ccccc12 | -24% | -1% | 0% | ? | ? | -2%
CC(=O)c1c(C)[nH]c(C(=O)N2c3ccccc3CC2C)c1C (centres undefined) | 2% | 14% | 4% | 9% | ? | 0%
Cc1cc2nn(-c3cccc4ccccc34)nc2cc1N | 13µM* | 13µM* | 4.8µM* | 2.8µM* | ? | ?
COc1cccc2oc3ccc(C#CC4(N)CCCCC4)cc3c(=O)c12 | . | 18µM* | 6µM* | ? | ? | ?
CNC(=O)CN(c1cc(OCCOC)c(Cl)cc1Cl)S(=O)(=O)c1ccc(OC)cc1 | -14% | -2% | 6% | -8% | ? | -17%
CCN(c1ccc(NC(=O)COC(=O)c2ccc3ccccc3n2)cc1)C(C)C | -12% | 3% | 15µM* | -1% | -6% | -3%
CCOc1ccc(CNC(=S)N/N=C\c2ccc([N+](=O)[O-])cc2)cc1 | -38% | ? | 6% | -2% | -17% | 5%
CCn1c(SCC(=O)N2CCN(c3ccccc3)CC2)nnc1-c1c[nH]c2ccccc12 | -75% | -10% | 0% | -7% | 13µM* | -4%
Cc1ccc(NC(=O)c2cccc(N3C(=O)C4C5C=CC(C5)C4C3=O)c2)cc1C (centres undefined) | . | -6% | ? | -5% | ? | 11%
COc1cc(NC(=O)Cc2ccccc2)c(C(=O)O)cc1OC | . | 4% | -15% | -4% | -4% | -2%
N#Cc1ccccc1S(=O)(=O)N1CCN(c2nc(-c3cccnc3)nc3ccccc23)CC1 | . | -6% | -1% | -9% | ? | -3%
Cc1oc(C(C)(C)C)cc1C(=O)Nc1ccc2c(c1)OCCO2 | 30% | . | 12µM* | . | . | .
O=C(COc1ccc(Cl)cc1Cl)Nc1cccc(-c2ccc(N3CCOCC3)nn2)c1 | . | 1.8µM* | 0.43µM* | 1µM* | ? | ?
CCCCN1CCCC[C@H]1C(=O)Nc1c(C)cccc1C | -9%[20.6 µM] | . | . | . | . | .
SMILES | SMN2 splice enh | ELG1 genotox | FLuc counter | Rab9 prom act | ELG1 repair inh | NPC1 prom act
O=S(=O)(c1cc(F)ccc1F)N1CCN2CCCC2C1 (centres undefined) | . | 0% | 1% | -4% | 5% | 1%
CS(=O)(=O)c1ccc2c(c1)sc1nc(=O)c(/C=C3/C=CC(=O)C(O)=C3)c(N)n12 | . | ? | 4.8µM* | 1% | ? | 20%
CC(=O)N(C)c1ccc(OCC(O)Cn2c3ccc(Cl)cc3c3cc(Cl)ccc32)cc1 (centres undefined) | -128% | -24% | 2% | -8% | 18µM* | -4%
COc1ccccc1NC(=O)C1=C(C)NC(SCC(=O)c2ccc(C)cc2)=C(C#N)C1c1ccco1 (centres undefined) | 3% | 1% | 9% | -5% | 16µM* | -5%
Cc1cccn2cc(-c3cccc(NS(=O)(=O)c4ccc(Cl)c(Cl)c4)c3)nc12 | 9% | . | 9.5µM* | . | . | .
CCC1S/C(=N/C(=O)NC2CCCCC2)NC1=O (centres undefined) | 11µM* | ? | ? | ? | ? | ?
COC(=O)Cc1ccc(NC(=S)N2CCN(c3ccc(OC)cc3)CC2)cc1 | -46% | -4% | 5% | -2% | -14% | -2%
COc1cc2cc(CN(Cc3cccs3)C(=S)Nc3cccc(C)c3)c(=O)[nH]c2cc1OC | -10% | -8% | -1% | -10% | 7.3µM* | -1%
CC(C)CSC1=NSC2=NC(=O)/C(=C\c3cccs3)C(=N)N12 | ? | -1% | ? | 12% | ? | 25%
COc1cc2c(cc1O)-c1ccccc1CN(C)C2 | 14% | . | . | . | . | .
C[n+]1ccc(/C=C/c2ccccc2O)c2ccccc21 | -38% | -12% | -15% | -6% | ? | -6%
Cc1c(Cl)cccc1NC(=O)CSc1nc(=O)n(Cc2ccco2)c2c1CCC2 | . | . | -16% | . | . | .
N#CCCn1cc(C=O)c(-c2cccs2)n1 | -5% | -4% | 0% | 3% | 10% | -3%
CNC(=O)c1cc(C(=O)c2ccccc2C(F)(F)F)c[nH]1 | -9% | -1% | 1% | -5% | 8% | -6%
O=C(O/N=C1/CCCc2occc21)c1ccccc1 | -7% | 2% | 2.1µM* | 0% | 30% | -5%
CCOC(=O)N1CCN(C(=O)c2noc3c2COc2ccccc2-3)CC1 | . | ? | 13µM* | ? | ? | ?
COc1cc(Cl)c(C)cc1NC(=O)c1ccc2c(c1)OCO2 | . | 6% | -17% | ? | ? | ?
CCN(C(=O)CSc1nnc(-c2cccs2)o1)C1CCS(=O)(=O)C1 (centres undefined) | -7% | 3% | 2% | -1% | 9% | 0%
COc1ccc(N=Cc2c(O)[nH]c3ccccc23)cc1 | 13µM* | ? | 2.7µM* | 1.6µM* | ? | 1.6µM*
Cn1ccsc1=NC(=O)c1ccc(Cl)cc1 | 14µM* | ? | 17µM* | ? | ? | ?

From PubChem
